The record followed here is PubChem BioAssay (EPA / NIEHS).

“And” between values parts separate entries of the source, which are not always exact repeats. Identical values can stand only once. Inconclusive results are not listed. Some structures have more than one record in an assay (separate samples or runs), and their calls can disagree. The source made the active and inactive calls. How the source made its calls: active means hit-call score of the fitted dose curve at least 0.9, where 1 is the maximum; inconclusive means response in the unintended direction; inactive means score below 0.9.

Sequence of frog Thyroid hormone Receptor alpha (TRa), thra-a (gene 397942) (P15204 whole entry, looked up, the tested form may be a part): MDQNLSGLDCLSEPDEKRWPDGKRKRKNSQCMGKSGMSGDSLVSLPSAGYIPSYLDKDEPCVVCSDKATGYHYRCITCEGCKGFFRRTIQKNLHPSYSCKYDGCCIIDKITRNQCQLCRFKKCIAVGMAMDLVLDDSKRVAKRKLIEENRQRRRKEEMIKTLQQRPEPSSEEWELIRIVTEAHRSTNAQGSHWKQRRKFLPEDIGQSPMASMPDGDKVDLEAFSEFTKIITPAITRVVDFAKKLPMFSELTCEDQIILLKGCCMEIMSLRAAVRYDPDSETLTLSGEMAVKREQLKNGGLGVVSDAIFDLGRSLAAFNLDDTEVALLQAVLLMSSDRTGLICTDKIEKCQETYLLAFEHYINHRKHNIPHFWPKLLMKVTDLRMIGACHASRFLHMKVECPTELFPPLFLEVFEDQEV
Sequence of human Thyroid hormone Receptor alpha (TRa), THRA (gene 7067) (P10827 whole entry, looked up, the tested form may be a part): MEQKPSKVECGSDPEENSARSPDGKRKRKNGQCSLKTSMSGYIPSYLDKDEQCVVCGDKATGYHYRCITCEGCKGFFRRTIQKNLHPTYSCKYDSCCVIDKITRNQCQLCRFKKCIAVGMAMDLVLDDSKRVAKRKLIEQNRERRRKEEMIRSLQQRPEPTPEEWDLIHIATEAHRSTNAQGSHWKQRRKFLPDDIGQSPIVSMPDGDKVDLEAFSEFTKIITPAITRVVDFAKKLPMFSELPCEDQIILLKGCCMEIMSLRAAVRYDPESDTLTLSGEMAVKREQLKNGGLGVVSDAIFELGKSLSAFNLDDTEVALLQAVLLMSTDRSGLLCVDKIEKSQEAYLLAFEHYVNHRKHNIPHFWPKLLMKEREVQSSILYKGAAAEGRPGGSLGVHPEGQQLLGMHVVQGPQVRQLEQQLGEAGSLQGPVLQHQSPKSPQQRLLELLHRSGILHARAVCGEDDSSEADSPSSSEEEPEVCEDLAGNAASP

The target in one assay is human Thyroid hormone Receptor alpha (TRa), THRA (gene 7067) (UniProt P10827). The assay can be described thus: ATG_hTRa_XSP2: Attagene TRANS-FACTORIAL Multi-Species (XSP2) HepG2 Assay for human Thyroid hormone Receptor alpha (TRa) (AID 2283838). In outline:
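Gain-of-signal in reporter mRNA, relative to DMSO, after 24 h dosing of transfected HepG2; quantitation by RT-PCR fragment analysis on capillary electrophoresis.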
In the case of `Oc1cc2ccccc2c2ccccc12`, the half-maximal activity concentration (AC50) – broadly, the concentration at which the activity in the assay is half-maximal – is 33.4 µM (active). Still for that read-out and setting: the result for `O=C(O)Cc1cc(I)c(Oc2cc(I)c(O)c(I)c2)c(I)c1` reads 75.3 nM (active) and 30.2 nM (active). In the case of `CCC(C)(C)C1CCC(O)CC1` (stereo not given), the compound was called inactive. On the same count and under the same terms, then `c1ccc2c(c1)ccc1ccccc12`, with “inactive”; and `CCCOC(=O)c1ccc(O)cc1`, with “inactive”. `O=c1c(-c2ccc(O)cc2)coc2cc(O)ccc12`: the call was inactive.

In the next assay the target is frog Thyroid hormone Receptor alpha (TRa), thra-a (gene 397942) (UniProt P15204). Put plainly: ATG_frTRa_XSP2: Attagene TRANS-FACTORIAL Multi-Species (XSP2) HepG2 Assay for frog Thyroid hormone Receptor alpha (TRa) (AID 2283839).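 On AC50: AC50 reflects induction of frog TRa-driven reporter mRNA above DMSO baseline.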 In outline:
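Transfect HepG2 with multiple reporter units (GAL4-UAS), dose chemical, incubate 24 h. Isolate RNA, reverse-transcribe, PCR-amplify reporter, label with 6-FAM by primer extension, digest with HpaI, run capillary electrophoresis; induction scored against DMSO.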
Regarding `C#C[C@]1(O)CC[C@H]2[C@@H]3CCC4=CC(=O)CC[C@@H]4[C@H]3CC[C@@]21C`, the compound was called inactive. Take `Oc1cc2ccccc2c2ccccc12`: the AC50 is 33.4 µM (active) and the compound was classed as inactive.

Turning to `CC[C@H](c1ccc(O)cc1)[C@@H](CC)c1ccc(O)cc1`, the outcome was inactive.

`O=C(O)Cc1cc(I)c(Oc2cc(I)c(O)c(I)c2)c(I)c1`: the AC50 is 86.6 nM (active) and 15.1 nM (active).

`CCC(C)(C)C1CCC(O)CC1` (stereo not given): the call was inactive. Same read-out and setting: then `c1ccc2c(c1)ccc1ccccc12`, with “inactive”; and `CCCOC(=O)c1ccc(O)cc1`, with “inactive”. Same read-out and setting: then `O=c1c(-c2ccc(O)cc2)coc2cc(O)ccc12`, with “inactive”. On the same count and under the same terms, the result for `CCC(=C(c1ccc(O)cc1)c1ccc(OCCN(C)C)cc1)c1ccccc1` reads “inactive”.

The target in the next assay is human Thyroid hormone Receptor beta (TRb), THRB (gene 7068) (UniProt P10828). The assay can be described thus: ATG_hTRb_XSP2: Attagene TRANS-FACTORIAL Multi-Species (XSP2) HepG2 Assay for human Thyroid hormone Receptor beta (TRb) (AID 2283840).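 Further: actives raise reporter mRNA so potency reflects agonist-like gain of signal.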 In outline: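 Transient transfection of human HepG2 with multi-species NR-Gal4/GAL4-UAS reporter constructs; 24 h compound treatment; RNA isolation, reverse transcription, PCR and HpaI digest; capillary electrophoresis of labeled fragments; activity fitted upward versus DMSO.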
Sequence of human Thyroid hormone Receptor beta (TRb), THRB (gene 7068) (P10828 whole entry, looked up, the tested form may be a part): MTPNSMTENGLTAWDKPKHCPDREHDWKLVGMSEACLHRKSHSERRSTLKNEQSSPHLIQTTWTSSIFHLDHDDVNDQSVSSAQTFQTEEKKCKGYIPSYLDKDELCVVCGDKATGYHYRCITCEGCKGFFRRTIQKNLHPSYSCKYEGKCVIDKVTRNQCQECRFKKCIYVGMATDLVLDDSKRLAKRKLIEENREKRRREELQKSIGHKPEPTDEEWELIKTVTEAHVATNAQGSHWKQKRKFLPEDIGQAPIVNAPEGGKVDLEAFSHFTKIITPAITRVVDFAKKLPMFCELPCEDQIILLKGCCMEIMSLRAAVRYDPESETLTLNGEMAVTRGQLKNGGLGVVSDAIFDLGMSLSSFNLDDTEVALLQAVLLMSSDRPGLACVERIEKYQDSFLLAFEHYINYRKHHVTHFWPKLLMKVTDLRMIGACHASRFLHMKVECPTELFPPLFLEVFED
For `C#C[C@]1(O)CC[C@H]2[C@@H]3CCC4=CC(=O)CC[C@@H]4[C@H]3CC[C@@]21C`, the compound was classed as inactive. With `Oc1cc2ccccc2c2ccccc12`, the AC50 was 16.3 µM (active). `CC[C@H](c1ccc(O)cc1)[C@@H](CC)c1ccc(O)cc1`: the call was inactive. As for `O=C(O)Cc1cc(I)c(Oc2cc(I)c(O)c(I)c2)c(I)c1`, the AC50 was 38.4 nM (active) and 12.3 nM (active).

Take `CCC(C)(C)C1CCC(O)CC1` (stereo not given): the outcome was inactive. On the same count and under the same terms, the result for `c1ccc2c(c1)ccc1ccccc12` reads “inactive”. On to `CCCOC(=O)c1ccc(O)cc1`, for which the AC50 is 100 µM (active) and the result was inactive. Consider `Cc1oc(-c2ccccc2)nc1CCOc1ccc(C[C@H](Nc2ccccc2C(=O)c2ccccc2)C(=O)O)cc1`, for which the compound was classed as inactive. On to `O=c1c(-c2ccc(O)cc2)coc2cc(O)ccc12`, for which the outcome was inactive. For the compound `CCC(=C(c1ccc(O)cc1)c1ccc(OCCN(C)C)cc1)c1ccccc1`, the result was inactive.

The next assay deals with Sodium/Iodide Symporter (NIS), SLC5A5 (gene 6528). The assay can be described thus: CPHEA_Stoker_NIS_Inhibition_RAIU: CPHEA's Radioactive Iodide Uptake (RAIU) Assay for Sodium/Iodide Symporter (NIS) Inhibition, Stoker and Laws Labs (AID 2283841). The essentials:
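Iodide uptake read as CPM of intracellular 125I (final 329 pM) after 2 h room-temperature exposure in HEPES-buffered HBSS, pH 7.4. Human NIS-expressing HEK293T cells; six concentrations 0.001–100 uM, 0.5% DMSO, normalised to DMSO wells.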
`CCCCCCCCCCCCc1ccccc1S(=O)(=O)O`: the outcome was inactive. As for `O=C1OC2(c3ccccc31)c1cc(Br)c(O)c(Br)c1Oc1c2cc(Br)c(O)c1Br`, the AC50 is 14.1 µM (active). For `CC(=O)NC1(c2cccc(F)c2)CCN(CC[C@@]2(c3ccc(Cl)c(Cl)c3)CN(c3ccccc3)C(=O)CO2)CC1`, the result was inactive.

In the case of `Cc1cc(CCN2CCN(c3nsc4ccccc34)CC2)cc2c1NC(=O)CC2(C)C`, the outcome was inactive.

For `CCCCCCCCCCCCCC[N+](C)(C)C`, the AC50 was 19.2 µM (active). Regarding `CCCCCCCCCCCCN1CCCC1=O`, the result was inactive. On the same count and under the same terms, the result for `OCCC(F)(F)C(F)(F)C(F)(F)C(F)(F)C(F)(F)C(F)(F)F` reads “inactive”. On to `Oc1cc2ccccc2c2ccccc12`, for which the outcome was inactive. The same measure, in the same setting: then `NC(=O)N1C(=O)C(C(=O)c2cc(Cl)cs2)c2cc(F)c(Cl)cc21` (stereo not given), with “inactive”. Consider `CC[C@H](c1ccc(O)cc1)[C@@H](CC)c1ccc(O)cc1`, for which the AC50 is 50 µM (active). On to `c1ccc2c(c1)Cc1ccccc1-2`, for which the outcome was inactive.

As for `O=C(O)Cc1cc(I)c(Oc2cc(I)c(O)c(I)c2)c(I)c1`, the result was inactive. As to `FC(F)(I)C(F)(F)C(F)(F)C(F)(F)C(F)(F)C(F)(F)I`, the AC50 was 5.79 µM (active). As for `O=C(OCCOCCOC(=O)c1ccccc1)c1ccccc1`, the outcome was inactive. On the same count and under the same terms, the result for `CCc1ccc(CCOc2ccc(CC3SC(=O)NC3=O)cc2)nc1` (stereo not given) reads “inactive”; that for `CC[C@H](C)[C@@H](C(=O)O)n1sc2ccccc2c1=O`, “inactive”. Take `c1ccc2cc3c(ccc4ccccc43)cc2c1`: the AC50 is 50 µM (active). As to `O=C(O)c1ccccc1C(c1ccc(O)cc1)c1ccc(O)cc1`, the result was inactive. As for `ClC1=C(Cl)C(Cl)(Cl)C(Cl)=C1Cl`, the AC50 was 19.1 µM (active). On the same count and under the same terms, the result for `CC(C)(C)c1ccc(O)c(C(C)(C)C)c1` reads 50 µM (active). On the same count and under the same terms, then `Cc1oc(-c2ccccc2)nc1CCOc1ccc(C[C@H](Nc2ccccc2C(=O)c2ccccc2)C(=O)O)cc1`, with 42.5 µM (active). `CCC(=C(c1ccc(O)cc1)c1ccc(OCCN(C)C)cc1)c1ccccc1`: the outcome was inactive.

In the case of `CC1=C(/C=C/C(C)=C/C=C/C(C)=C/C(=O)O)C(C)(C)CCC1`, the result was inactive.
